# Bioassay records from PubChem.
# NTMT1 inh – Primary qHTS for Inhibitors of N-terminal methyltransferase 1 (NTMT1): MTaseGlo Assay; 59,000 compounds, 2.5% hits; NTMT1 MTase-Glo SAH luminescence, purified enzyme; Potency, µM (top dose mostly 114 µM), without a hit: at the top dose activity change, negative = inhibition, actives largely listed as inhibitors;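 further: potency means the concentration at half of the fitted maximal effect; plate controls were DMSO vehicle for no effect and no enzyme for full effect; nearly all actives have a fitted effect of over 65% in size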
# Target sequence (Q9BV86 whole entry, looked up): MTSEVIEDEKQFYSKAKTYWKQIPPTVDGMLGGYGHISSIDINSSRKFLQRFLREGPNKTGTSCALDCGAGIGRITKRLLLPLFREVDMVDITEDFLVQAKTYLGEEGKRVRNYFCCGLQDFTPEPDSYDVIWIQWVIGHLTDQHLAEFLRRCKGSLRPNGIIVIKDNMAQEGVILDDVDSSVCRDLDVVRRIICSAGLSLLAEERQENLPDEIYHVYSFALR
# FH mod – Identification of activators of human fumarate hydratase by quantitative high-throughput screening; Fumarate hydratase, mitochondrial (Homo sapiens), P07954; FH coupled MDH/diaphorase resazurin fluorescence, 15 min; Potency, µM (top dose mostly 79.9 µM), inactives show at the highest dose activity change, negative = inhibition, most hits filed as inhibitors; 54,000 compounds, 0.22% hits; AID 1347055, 2019; further: potency means the concentration at half of the fitted maximal effect; on the % scale 0 is the no-effect control and ±100 the full control effect; the screen sought activators but most active calls are inhibition curves; nearly all actives have a fitted effect of over 45% in size
# NNMT inh – Counterscreen qHTS for Inhibitors of N-terminal methyltransferase 1 (NTMT1): NNMT MTaseGlo assay. AID 1645878, 2021. shares compounds with NTMT1 inh. Potency, µM (top dose mostly 57.1 µM), for inactives: at the top dose activity, negative = inhibition, most hits filed as inhibitors. 120 compounds, 10% hits. NNMT MTase-Glo luminescence, SAH detection
# Target sequence (P40261 whole entry, looked up): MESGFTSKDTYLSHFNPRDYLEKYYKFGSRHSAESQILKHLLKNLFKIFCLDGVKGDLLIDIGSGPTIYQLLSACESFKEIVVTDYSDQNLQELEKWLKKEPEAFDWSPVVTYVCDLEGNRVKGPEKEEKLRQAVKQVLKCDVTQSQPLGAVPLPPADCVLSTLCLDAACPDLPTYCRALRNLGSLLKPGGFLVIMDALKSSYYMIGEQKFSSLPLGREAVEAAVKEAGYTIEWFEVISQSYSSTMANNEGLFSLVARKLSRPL
# Numbers without * were called inactive; ? = inconclusive; · = no result shown; ! = repeats disagree; [ ] = remark or other dose. Shown is part of a subset that was picked to be rich in hits. The call rests on the fitted dose curve; in most records, active means well fitted curve in the direction sought with a large enough effect; inconclusive means small, poorly fitted or top-dose-only effect, or another doubt; inactive means no such curve, though single readings can be large; an effect the other way counts as inactive or inconclusive.
SMILES,NTMT1 inh,FH mod,others
CC1Oc2cc3c(-c4c(O)cc(O)c5c(O)c6c(cc45)OC(C)C(C)C6=O)c(O)cc(O)c3c(O)c2C(=O)C1C (stereo not given),18µM*,?,
CCCCCCC1C(=O)O[C@H](C)[C@H](NC(=O)c2cccc(NC=O)c2O)C(=O)O[C@@H](C)[C@@H]1OC(=O)CC(C)C (stereo not given in full),5%[57.5 µM],-18%,
CC[C@]1(O)CC[C@H]2[C@@H]3CCC4=CCCC[C@@H]4[C@H]3CC[C@@]21C,13µM*,-9%[53.3 µM],
Cc1ccc([N+](=O)[O-])[c]2c1[O][Hg]2,0.89µM*,?,
CCCN1CCc2cccc3c2[C@H]1Cc1ccc(O)c(O)c1-3,·,7.9µM*,
C=CC(C)(O)CC/C=C(\C)C(=O)O[C@H]1[C@H](O)[C@@H](CO)O[C@@H](OC(=O)[C@]23CCC(C)(C)CC2C2=CCC4[C@@]5(C)CC[C@H](O[C@@H]6O[C@H](CO[C@@H]7OC[C@H](O)[C@H](O)[C@H]7O[C@@H]7OC[C@@H](O)[C@H](O)[C@H]7O)[C@@H](O)[C@H](O)[C@H]6O)C(C)(C)C5CC[C@@]4(C)[C@]2(C)CC3)[C@@H]1OC1OC(C)C(O[C@@H]2OC[C@@H](O)[C@H](O[C@@H]3OC[C@@H](O)[C@H](O)[C@H]3O)[C@H]2O)C(O)C1O (stereo not given in full),11%[6.45 µM],-2%[13.5 µM],
CC1CCCC(=O)CCC/C=C/c2cc(O)cc(O)c2C(=O)O1 (stereo not given),7.9µM*,-1%[53.3 µM],NNMT inh=?
C/C=C(/C)C(=O)O[C@H]1[C@@H]2[C@H](C)C(=O)O[C@@H]2C[C@@H](C)[C@@H]2C=CC(=O)[C@]21C,4%[29.8 µM],1%[53.3 µM],
N#C/C(=C/c1ccc(O)c(O)c1)C(N)=S,?,13µM*!,
CCOC(=O)c1c(C(C#N)=CN)c2ccc(Cl)c(Cl)c2n1C,79µM*,11%[53.3 µM],
O=C1OC(c2ccc(O)c(S(=O)(=O)O)c2)(c2ccc(O)c(S(=O)(=O)O)c2)c2c(Br)c(Br)c(Br)c(Br)c21,79µM*,28µM*,
CN1C(=O)[C@]23CC4C(C)(C)[C@@]5(C[C@@]41CN2CC[C@@]3(C)O)C(=O)Nc1c5ccc2c1OC=CC(C)(C)O2 (stereo not given in full),7%[29.8 µM],-2%[53.3 µM],
CC[C@H]1C[C@@H]2CC[C@@H](O2)[C@@H](C)C(=O)O[C@H](CC)C[C@H]2CC[C@H](O2)[C@H](C)C(=O)O[C@@H](C)C[C@@H]2CC[C@@H](O2)[C@@H](C)C(=O)O[C@H](CC)C[C@H]2CC[C@H](O2)[C@H](C)C(=O)O1,-15%[12.6 µM],-3%[20.6 µM],
CO/C1=C\C(C)=C\[C@@H](C)[C@@H](O)[C@@H](C)C/C(C)=C/C=C/[C@H](OC)[C@@H]([C@@H](C)[C@@H](O)[C@H](C)[C@@]2(O)C[C@@H](O)[C@H](C)[C@@H](C(C)C)O2)OC1=O,-19%[12.6 µM],3%[20.6 µM],
C[C@]12CC[C@@H]3c4ccc(OC(=O)N(CCCl)CCCl)cc4CC[C@H]3[C@@H]1CC[C@@H]2O,22µM*,-16%[53.3 µM],
CCOc1ccc(CCNC(=O)c2cc3ccccc3n2CCN2CCOCC2)cc1OCC,1%,·,
CC(=O)C1CCC2C3CCC4C[C@@H](O)CCC4(C)C3CCC12C (stereo not given in full),3%[57.5 µM],-3%,
CNc1ccc2oc(C[C@H]3O[C@@]4(CC[C@H]3C)O[C@H](C(C)C(=O)c3ccc[nH]3)[C@H](C)C[C@H]4C)nc2c1C(=O)O (stereo not given in full),?,-15%,
CN(N=O)c1cc(O)ccc1O,·,2.2µM*,
CCc1[nH]c2ccc(OC)cc2c1CCN(C)C,?,6%,
O=c1oc2ccccc2c(O)c1C(CC(O)c1ccc(-c2ccc(Br)cc2)cc1)c1ccccc1 (stereo not given),89µM*,?,
Cc1c(P(=S)(c2ccccc2)c2ccccc2)[n+]2ccccc2n1C,16µM*!,·,
Cc1c(P(=S)(c2ccccc2)c2ccccc2)c2ccccc2n1C,4%,·,
Clc1ccc(C(c2ccc(Cl)cc2)n2cc[n+](CC(OCc3ccc(Cl)cc3Cl)c3ccc(Cl)cc3Cl)c2)cc1 (stereo not given),30µM*,?,
C[C@]12CC[C@H]3[C@@H](CCC4=CC(=O)CC[C@@H]43)[C@@H]1CC[C@@H]2O,?,-2%[53.3 µM],
Nc1ccc(N)cc1,?,-16%[53.3 µM],
Cc1c(N)nc([C@H](CC(N)=O)NC[C@@H](N)C(N)=O)nc1C(=O)N[C@H](C(=O)N[C@@H](C)[C@H](O)[C@@H](C)C(=O)N[C@@H](C(=O)NCCc1nc(-c2nc(C(=O)NCCC[S+](C)C)cs2)cs1)[C@@H](C)O)C(O[C@H]1O[C@H](CO)[C@H](O)[C@@H](O)[C@H]1O[C@H]1O[C@H](CO)[C@@H](O)[C@H](OC(N)=O)[C@@H]1O)c1cnc[nH]1 (stereo not given in full),26%[57.5 µM],·,
Nc1ccccc1,20µM*,-11%[53.3 µM],
CC(=O)O[C@H]1C[C@]2(O)[C@@H]3CC[C@@H]4C[C@@H](O)CC[C@]4(C)[C@H]3CC[C@]2(C)[C@H]1c1ccc(=O)oc1,17%[57.5 µM],7%,
